Laboratory results taken from PubChem BioAssay (Tox21).
Inconclusive results are not listed. Activity calls are given as the source filed them. Unless noted, the call rests on the fitted dose curve; in most records, active means well fitted curve in the direction sought with a large enough effect in the repeat runs; inconclusive means weak or mixed curves; inactive means no such curve, though single readings can be large; an effect the other way counts as inactive or inconclusive.

Experiments:
[1] = molecular target: Estrogen receptor (Homo sapiens) (UniProt P03372); experiment: qHTS assay to identify small molecule agonists of the estrogen receptor alpha (ER-alpha) signaling pathway in the presence of an antagonist (AID 1259383; calls by dose curve; further: top concentration of the series differs between compounds; nearly all actives have a fitted effect of over 15% in size)
Method in brief: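 ER-alpha agonism measured under antagonist challenge: 10.0nM ICI-182,780 (final) plus compound, 15 concentrations, 22hr, VM7Luc4E2 ERE-luciferase cells. Read by luminescence.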

[2] = qHTS assay to identify small molecule agonists of the estrogen receptor alpha (ER-alpha) signaling pathway in the presence of an antagonist - cell viability counter screen (AID 1259386);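 further: series mostly up to about 92 µM; cells exposed to compounds for 22 h at 37 °C before the viability read; nearly all actives have a fitted effect of over 30% in size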
Method in brief: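 Steps: 5-day stripped-FBS culture; seed and incubate 24hr; add ICI-182,780 (10.0nM final); pin 15-point compound titration; incubate 22hr at 37C; add CellTiter-Fluor at 21hr; read fluorescence.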

[3] = molecular target: Progesterone receptor (Homo sapiens) (UniProt P06401); experiment: qHTS assay to identify small molecule antagonists of the progesterone receptor (PR) signaling pathway (AID 1346795; active means well fitted inhibition curve with a large enough effect in the signal ratio in the repeat runs, not every such curve was filed as active; the % refers to the signal ratio)
Method in brief: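 Inhibition of R5020-induced (1 nM final) beta-lactamase reporter signal in PR-UAS-bla HEK293T cells was scored by FRET fluorescence after overnight (16 hr) compound treatment.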

[4] = qHTS assay to identify small molecule antagonists of the progesterone receptor (PR) signaling pathway - cell viability counter screen (AID 1346798); further: series mostly up to about 92 µM; nearly all actives have a fitted effect of over 50% in size
Method in brief: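 ATP content as viability readout: CellTiter-Glo luminescence, 30 min room temperature, in PR-UAS-bla HEK293T cells after 16 hr compound/R5020 treatment at 37C and 5% CO2.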

[5] = qHTS assay to identify small molecule agonists of the progesterone receptor (PR) signaling pathway - cell viability counter screen (AID 1346799; calls by dose curve; further: nearly all actives have a fitted effect of over 45% in size)
Method in brief: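 Cytotoxicity in PR-bla HEK293T cells: 16 h compound, 37C; CellTiter-Glo added post-FRET read; luminescence after 30 min RT.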

[6] = qHTS assay to identify small molecule antagonists of the TGF-beta/Smad signaling pathway - cell viability counter screen (AID 1346824); further: nearly all actives have a fitted effect of over 50% in size
Method in brief: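 SBE-bla HEK 293T cells were plated overnight at 37 C, then given compounds in DMSO plus TGF-beta1 (added as 0.25 ng/mL solution) for 5 hr. After the bla read, CellTiter-Glo was added to the same wells and luminescence read after 30 min at room temperature.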

[7] = qHTS assay to identify small molecule agonists of the TGF-beta/Smad signaling pathway - cell viability counter screen (AID 1346829); further: top concentration of the series differs between compounds; nearly all actives have a fitted effect of over 45% in size
Method in brief: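 After overnight seating at 37 C and 5% CO2, reporter cells got compounds for 5 hr and FRET substrate for 2 hr; cell viability then came from CellTiter-Glo luminescence.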

[8] = qHTS assay to identify small molecule agonists of the TGF-beta/Smad signaling pathway (AID 1346859; active means well fitted activation curve with a large enough effect in the signal ratio in the repeat runs, not every such curve was filed as active; the % refers to the signal ratio; further: series mostly up to about 77 µM)
Method in brief: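 Stable Smad binding element-beta-lactamase HEK 293T cells; 5 hr compound exposure at 37 C under 5% CO2; 2 hr room-temperature substrate step; fluorescence excited at 405 nm, collected at 460 nm and 530 nm.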

[9] = molecular target: Thyrotropin-releasing hormone receptor (Homo sapiens) (UniProt P34981); experiment: qHTS assay to identify small molecule antagonists of the thyrotropin-releasing hormone receptor (TRHR) signaling pathway (AID 1346877; active means well fitted inhibition curve with a large enough effect in the repeat runs, not every such curve was filed as active; further: series mostly up to about 51 µM)
Method in brief: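 Human TRHR in HEK293 cells; inhibition of the intracellular calcium rise triggered by 1 nM TRH was followed by fluorescence over 3 min. Compounds were run at 15 concentrations, three replicates each.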

[10] = molecular target: Thyrotropin-releasing hormone receptor (Homo sapiens) (UniProt P34981); experiment: qHTS assay to identify small molecule agonists of the thyrotropin-releasing hormone receptor (TRHR) signaling pathway (AID 1346891; calls by dose curve;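 further: HEK293 cells expressing TRHR with calcium dye readout; series mostly up to about 58 µM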)
Method in brief: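 In 1536-format, 1500 TRHR-Hek293 cells per well grew 18 h, took up calcium dye for 2 h at 37 °C, received compound, and were read kinetically; 15-point titrations, triplicates.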

[11] = Human pregnane X receptor (PXR) small molecule agonists, qHTS cell viability counter screen (AID 1346977); further: nearly all actives have a fitted effect of over 50% in size
Method in brief: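 Readout is CellTiter-Fluor fluorescence from PXR-Luc HepG2 cells. Plated cells rested 5hr, then were treated with compounds for 24hr at 37C and 5% CO2, with reagent present during the last hour.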

[12] = Caspase-3/7 induction in HepG2 cells by small molecules, qHTS assay (AID 1346978); further: nearly all actives have a fitted effect of over 15% in size
Method in brief: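 Wild-type HepG2 cells (2,000/well) were settled 5 h at 37 C, 5% CO2, then exposed to compounds in DMSO for 17 h. Caspase-3/7 activity was read by luminescence 30 min after adding Caspase-Glo 3/7 reagent at room temperature.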

[13] = Caspase-3/7 induction in CHO-K1 cells by small molecules, qHTS cell viability counter screen (AID 1346979); further: nearly all actives have a fitted effect of over 35% in size
Method in brief: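 To flag cytotoxic compounds, treated CHO-K1 wild-type cells were given CellTiter-Fluor at 16hr and read fluorescently after 1hr at 37C; the caspase-3/7 luminescence was measured in these same wells.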

[14] = Caspase-3/7 induction in CHO-K1 cells by small molecules, qHTS assay (AID 1346980); further: nearly all actives have a fitted effect of over 15% in size
Method in brief: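 Wild-type cells were seeded at 1,500 per well and settled 5 hr at 37 C, 5% CO2, then exposed to DMSO-dissolved compounds for 17 hr. Caspase-Glo 3/7 reagent was added, and luminescence was read after 30min at room temperature.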

[15] = Caspase-3/7 induction in HepG2 cells by small molecules, qHTS cell viability counter screen (AID 1346981); further: series mostly up to about 92 µM; nearly all actives have a fitted effect of over 30% in size
Method in brief: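 The parent HepG2 line is plated at 2,000 cells per well and rested 5 hr before compound pinning from DMSO stocks. Following a 16-hr treatment at 37 C, a fluorogenic live-cell substrate (CellTiter-Fluor) reports viability after 1 hr.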

[16] = molecular target: Nuclear receptor subfamily 1 group I member 2 (Homo sapiens) (UniProt O75469); experiment: Human pregnane X receptor (PXR) small molecule agonists, qHTS assay (AID 1346982); further: nearly all actives have a fitted effect of over 35% in size; further: potency means the concentration at half of the fitted maximal effect
Method in brief: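 After plating in 5% charcoal-stripped FBS and a 5 hr rest, PXR-Luc HepG2 cells received compounds in DMSO. Following 24 hr at 37 C, ONE-Glo was added and light output read.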

[17] = molecular target: Progesterone receptor (Homo sapiens) (UniProt P06401); experiment: qHTS assay to identify small molecule agonists of the progesterone receptor (PR) signaling pathway (AID 1346784; calls by dose curve; further: nearly all actives have a fitted effect of over 30% in size)
Method in brief: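 Using charcoal-stripped serum (2%) to limit endogenous steroids, PR-UAS-bla HEK 293T cells received compounds for 16 hr at 37C after 6 hr plating; beta-lactamase FRET fluorescence was recorded following 2 hr substrate loading at room temperature.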

[18] = qHTS assay to identify small molecule agonists or antagonists of the thyroid stimulating hormone receptor (TSHR) signaling pathway - wild type cell line counter screen (AID 1259384; calls by dose curve)
Method in brief: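 Wild-type HEK293 cells were plated 18 h at 37 C/5% CO2, pin-dosed with compound plus Ro20-1724 medium, held 30 min at room temperature, then given cAMP-d2 and anti-cAMP-cryptate; fluorescence was read after 1 h. Fifteen concentrations, triplicate.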

[19] = molecular target: Nuclear receptor subfamily 1 group I member 2 (Rattus norvegicus) (UniProt Q9R1A7); experiment: Rat pregnane X receptor (rPXR) activation by small molecules, qHTS assay (AID 1346983); conditions: rPXR luciferase reporter cells, One-Glo luminescence, 24 h; max activation: hits give high values; further: nearly all actives have a fitted effect of over 20% in size
Method in brief: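 Cell-based rPXR luciferase reporter assay, 2,000 cells per well, rested 5hr at 37 C before compound addition in DMSO, then 24 hr at 37 C. One-Glo reagent was added and luminescence read after 30 min at room temperature.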

[20] = molecular target: Thyrotropin receptor (Homo sapiens) (UniProt P16473); experiment: qHTS assay to identify small molecule antagonists of the thyroid stimulating hormone receptor (TSHR) signaling pathway (AID 1259385; calls by dose curve; further: nearly all actives have a fitted effect of over 20% in size)
Method in brief: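 TSHR-HEK293 cells were plated and held 18 h at 37C/5% CO2, then given compound plus Ro20-1724 and stimulated with TSH at 1.5 ng/mL final. After 30 min at room temperature, cAMP was detected with cAMP-d2/anti-cAMP-cryptate (1 h) by fluorescence.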
On the % scale 0 is the no-effect control and ±100 the full control effect.

Chain of Thyrotropin receptor (Homo sapiens) (P16473 whole entry, looked up): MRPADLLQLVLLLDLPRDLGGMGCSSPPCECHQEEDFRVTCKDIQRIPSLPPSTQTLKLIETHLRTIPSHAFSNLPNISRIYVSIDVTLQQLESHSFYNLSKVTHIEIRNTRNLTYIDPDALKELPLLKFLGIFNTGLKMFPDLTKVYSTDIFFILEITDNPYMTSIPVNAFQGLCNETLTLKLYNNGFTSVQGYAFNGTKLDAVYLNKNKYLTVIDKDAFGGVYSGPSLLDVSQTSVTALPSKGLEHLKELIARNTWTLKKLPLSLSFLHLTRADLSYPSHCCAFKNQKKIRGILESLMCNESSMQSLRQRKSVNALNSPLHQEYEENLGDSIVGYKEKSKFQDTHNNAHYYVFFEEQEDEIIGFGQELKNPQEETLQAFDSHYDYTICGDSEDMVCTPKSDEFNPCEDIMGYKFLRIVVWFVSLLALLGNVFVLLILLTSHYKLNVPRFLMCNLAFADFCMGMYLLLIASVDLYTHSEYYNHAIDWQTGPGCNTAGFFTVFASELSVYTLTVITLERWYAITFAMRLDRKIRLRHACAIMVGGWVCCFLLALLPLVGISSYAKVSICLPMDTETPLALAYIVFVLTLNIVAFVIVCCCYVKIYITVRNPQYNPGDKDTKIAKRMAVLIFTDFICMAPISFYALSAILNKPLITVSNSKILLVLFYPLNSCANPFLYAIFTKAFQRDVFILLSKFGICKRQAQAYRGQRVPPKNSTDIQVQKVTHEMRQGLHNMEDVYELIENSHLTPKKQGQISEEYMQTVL
Chain of Thyrotropin-releasing hormone receptor (Homo sapiens) (P34981 whole entry, looked up): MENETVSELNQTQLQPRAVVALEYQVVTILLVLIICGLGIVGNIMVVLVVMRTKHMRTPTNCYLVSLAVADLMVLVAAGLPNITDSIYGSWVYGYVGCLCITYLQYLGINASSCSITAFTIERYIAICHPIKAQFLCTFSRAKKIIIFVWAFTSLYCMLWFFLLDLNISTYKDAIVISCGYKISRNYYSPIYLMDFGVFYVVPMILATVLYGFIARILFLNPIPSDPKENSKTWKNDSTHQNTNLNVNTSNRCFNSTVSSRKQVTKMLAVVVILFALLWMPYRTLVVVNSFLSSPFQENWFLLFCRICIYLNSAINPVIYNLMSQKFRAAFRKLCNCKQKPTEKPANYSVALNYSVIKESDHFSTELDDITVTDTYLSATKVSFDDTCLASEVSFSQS
Chain of Estrogen receptor (Homo sapiens) (P03372 whole entry, looked up): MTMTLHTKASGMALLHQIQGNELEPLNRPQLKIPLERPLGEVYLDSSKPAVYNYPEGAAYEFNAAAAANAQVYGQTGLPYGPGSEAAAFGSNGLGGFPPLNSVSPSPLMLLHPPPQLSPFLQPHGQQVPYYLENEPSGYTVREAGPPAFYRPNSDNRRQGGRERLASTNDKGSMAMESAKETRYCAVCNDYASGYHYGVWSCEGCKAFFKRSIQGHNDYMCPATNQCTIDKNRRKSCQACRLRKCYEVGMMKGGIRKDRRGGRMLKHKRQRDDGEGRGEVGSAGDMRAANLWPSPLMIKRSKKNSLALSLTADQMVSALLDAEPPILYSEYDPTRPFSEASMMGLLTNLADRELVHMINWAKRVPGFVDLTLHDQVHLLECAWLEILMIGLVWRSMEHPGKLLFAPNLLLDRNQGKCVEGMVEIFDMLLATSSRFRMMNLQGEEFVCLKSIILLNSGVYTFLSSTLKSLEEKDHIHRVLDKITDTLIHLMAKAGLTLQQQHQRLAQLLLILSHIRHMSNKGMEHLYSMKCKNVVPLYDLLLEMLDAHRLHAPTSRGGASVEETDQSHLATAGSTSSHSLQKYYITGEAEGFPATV
Chain of Nuclear receptor subfamily 1 group I member 2 (Rattus norvegicus) (Q9R1A7 whole entry, looked up): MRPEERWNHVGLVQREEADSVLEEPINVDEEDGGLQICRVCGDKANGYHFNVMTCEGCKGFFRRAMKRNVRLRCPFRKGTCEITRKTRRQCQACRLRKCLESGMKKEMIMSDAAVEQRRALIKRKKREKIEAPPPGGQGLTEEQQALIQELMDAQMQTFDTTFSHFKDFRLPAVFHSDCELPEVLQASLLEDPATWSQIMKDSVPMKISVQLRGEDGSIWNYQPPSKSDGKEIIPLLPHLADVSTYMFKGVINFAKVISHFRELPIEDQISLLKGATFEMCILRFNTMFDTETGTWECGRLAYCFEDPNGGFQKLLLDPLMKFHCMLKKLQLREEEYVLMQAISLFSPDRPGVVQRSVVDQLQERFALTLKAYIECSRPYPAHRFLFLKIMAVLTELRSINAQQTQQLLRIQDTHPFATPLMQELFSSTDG
Chain of Progesterone receptor (Homo sapiens) (P06401 whole entry, looked up): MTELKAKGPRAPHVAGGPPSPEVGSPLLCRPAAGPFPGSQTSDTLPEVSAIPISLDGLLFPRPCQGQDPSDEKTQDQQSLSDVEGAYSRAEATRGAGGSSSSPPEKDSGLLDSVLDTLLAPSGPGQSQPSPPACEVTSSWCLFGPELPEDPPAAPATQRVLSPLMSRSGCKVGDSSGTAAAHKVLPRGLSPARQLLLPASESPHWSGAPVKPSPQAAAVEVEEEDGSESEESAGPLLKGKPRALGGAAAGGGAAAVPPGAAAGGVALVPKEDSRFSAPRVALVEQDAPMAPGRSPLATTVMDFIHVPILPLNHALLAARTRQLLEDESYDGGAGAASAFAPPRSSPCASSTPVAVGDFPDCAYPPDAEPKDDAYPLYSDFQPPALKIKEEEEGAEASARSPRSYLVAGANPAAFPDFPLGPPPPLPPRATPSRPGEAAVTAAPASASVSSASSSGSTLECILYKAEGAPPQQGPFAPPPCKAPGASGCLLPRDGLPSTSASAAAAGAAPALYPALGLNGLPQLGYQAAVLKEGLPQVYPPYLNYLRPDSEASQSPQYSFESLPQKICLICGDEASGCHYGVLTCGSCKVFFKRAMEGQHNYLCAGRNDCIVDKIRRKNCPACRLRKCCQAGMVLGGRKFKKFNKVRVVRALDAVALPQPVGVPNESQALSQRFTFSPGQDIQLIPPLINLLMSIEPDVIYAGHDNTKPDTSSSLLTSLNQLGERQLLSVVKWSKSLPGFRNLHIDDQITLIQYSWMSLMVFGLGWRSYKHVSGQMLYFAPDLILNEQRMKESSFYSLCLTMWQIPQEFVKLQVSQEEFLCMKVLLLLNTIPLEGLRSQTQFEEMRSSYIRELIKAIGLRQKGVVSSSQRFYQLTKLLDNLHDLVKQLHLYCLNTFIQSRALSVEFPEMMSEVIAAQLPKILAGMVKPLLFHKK
Chain of Nuclear receptor subfamily 1 group I member 2 (Homo sapiens) (O75469 whole entry, looked up): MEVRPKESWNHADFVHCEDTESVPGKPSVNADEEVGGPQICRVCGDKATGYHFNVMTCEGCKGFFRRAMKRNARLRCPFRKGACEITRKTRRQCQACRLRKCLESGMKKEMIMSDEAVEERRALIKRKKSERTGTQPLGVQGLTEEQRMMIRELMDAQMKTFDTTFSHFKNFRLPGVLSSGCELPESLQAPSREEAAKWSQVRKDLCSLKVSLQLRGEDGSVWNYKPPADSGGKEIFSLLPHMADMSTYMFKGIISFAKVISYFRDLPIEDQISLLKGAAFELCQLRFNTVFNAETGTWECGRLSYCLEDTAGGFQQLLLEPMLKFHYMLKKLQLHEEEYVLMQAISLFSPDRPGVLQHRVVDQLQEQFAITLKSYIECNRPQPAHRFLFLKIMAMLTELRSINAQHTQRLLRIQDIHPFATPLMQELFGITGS

CCCCCCC(O)CO (stereo not given)
inactive: Potency [1] | outcome [2] | Potency [3] | outcome [4] | Potency [5] | outcome [6] | outcome [7] | outcome [8] | outcome [9] | Potency [10] | outcome [11] | outcome [12] | Potency [13] | outcome [14] | outcome [15] | Potency [16]

C=CCOC(=O)CCCCCCCC
inactive: Potency [1] | outcome [2] | Potency [17] | Potency [3] | Potency [5] | outcome [8] | outcome [11] | outcome [12] | Potency [13] | outcome [15] | Potency [16]

O=C(O)Cc1c(Cl)ccc(Cl)c1Cl
inactive: Potency [1] | outcome [18] | outcome [2] | Potency [17] | Potency [3] | outcome [4] | Potency [5] | outcome [6] | outcome [7] | outcome [9] | Potency [10] | outcome [11] | outcome [12] | outcome [15] | Potency [16]

C=CCCCCCCCCOC(C)=O
inactive: Potency [1] | outcome [2] | Potency [17] | Potency [3] | outcome [4] | Potency [5] | outcome [6] | outcome [7] | outcome [8] | outcome [9] | Potency [10] | outcome [11] | outcome [12] | Potency [13] | outcome [14] | outcome [15] | Potency [16]

C[Si](C)(C)O[Si](O)(O)O
inactive: Potency [1] | outcome [2] | Potency [17] | Potency [5] | outcome [6] | outcome [8] | outcome [9] | Potency [10] | outcome [11] | outcome [12] | Potency [13] | outcome [14] | outcome [15] | Potency [16]

CCOC(=O)CN1CCCC1=O
inactive: Potency [1] | outcome [2] | Potency [17] | Potency [3] | outcome [4] | outcome [6] | outcome [7] | outcome [8] | outcome [9] | outcome [11] | outcome [12] | Potency [13] | outcome [14] | outcome [15] | Potency [16]

NNC(=O)CCCCC(=O)NN
inactive: Potency [1] | outcome [2] | Potency [17] | Potency [3] | outcome [4] | Potency [5] | outcome [6] | outcome [7] | outcome [8] | outcome [9] | outcome [11] | outcome [12] | Potency [13] | outcome [15] | Potency [16]

CCOC(=O)CC(C(C)=O)C(C)=O
inactive: Potency [1] | outcome [18] | outcome [2] | Potency [3] | outcome [4] | Potency [5] | outcome [6] | outcome [7] | outcome [8] | outcome [9] | Potency [10] | outcome [11] | outcome [12] | Potency [13] | outcome [15] | Potency [16]

CCCCN1C(=O)c2ccccc2C1=O
inactive: Potency [1] | outcome [18] | outcome [2] | Potency [17] | Potency [3] | Potency [5] | outcome [6] | outcome [7] | outcome [8] | outcome [9] | Potency [10] | outcome [11] | outcome [12] | Potency [13] | outcome [14] | outcome [15] | Potency [16]

COC(=O)N/N=C/c1c[n+]([O-])c2ccccc2[n+]1[O-]
inactive: Potency [1] | outcome [18] | outcome [2] | Potency [17] | Potency [3] | outcome [4] | outcome [6] | outcome [7] | outcome [8] | outcome [9] | outcome [11] | outcome [12] | Potency [13] | outcome [14] | outcome [15] | Potency [16] | max activation [19] -1.2%

CC(=O)c1ccc(O)c(C(N)=O)c1
inactive: outcome [18] | outcome [20] | outcome [2] | Potency [17] | Potency [3] | outcome [4] | Potency [5] | outcome [6] | outcome [7] | outcome [8] | outcome [9] | outcome [11] | outcome [12] | Potency [13] | outcome [15] | Potency [16]

C=CC(C)(CCC=C(C)C)OC(=O)C(C)C (stereo not given)
inactive: outcome [18] | outcome [20] | outcome [2] | Potency [17] | Potency [3] | outcome [4] | Potency [5] | outcome [7] | outcome [8] | outcome [9] | outcome [11] | outcome [12] | Potency [13] | outcome [14] | outcome [15] | Potency [16]

CCOc1ccccc1OCCN[C@H](C)Cc1ccc(OC)c(S(N)(=O)=O)c1
active: Potency [16] 26.6 µM
inactive: outcome [18] | outcome [20] | outcome [2] | Potency [17] | Potency [3] | outcome [4] | Potency [5] | outcome [6] | outcome [7] | outcome [8] | outcome [9] | Potency [10] | outcome [11] | outcome [12] | Potency [13] | outcome [14] | outcome [15] | max activation [19] -6.48%

CNCCc1ccccn1
inactive: outcome [18] | outcome [20] | outcome [2] | Potency [17] | Potency [3] | outcome [4] | Potency [5] | outcome [6] | outcome [8] | outcome [9] | Potency [10] | outcome [11] | outcome [12] | Potency [13] | outcome [14] | outcome [15] | Potency [16] | max activation [19] -1.65%

CC(C)(Sc1cc(C(C)(C)C)c(O)c(C(C)(C)C)c1)Sc1cc(C(C)(C)C)c(O)c(C(C)(C)C)c1
inactive: outcome [18] | outcome [20] | outcome [2] | Potency [17] | Potency [3] | outcome [4] | outcome [6] | outcome [7] | outcome [8] | outcome [9] | Potency [10] | outcome [11] | outcome [12] | Potency [13] | outcome [14] | outcome [15] | max activation [19] -1.55%

C=CCN1CCc2nc(N)sc2CC1
inactive: outcome [18] | outcome [20] | outcome [2] | Potency [17] | Potency [3] | outcome [4] | outcome [6] | outcome [8] | outcome [9] | outcome [11] | outcome [12] | Potency [13] | outcome [14] | outcome [15] | Potency [16] | max activation [19] -4.96%
